Data reported in PubChem BioAssay (EPA / NIEHS).
Active and inactive are the calls of the source. The calls were made as follows: active = hit-call score of the fitted dose curve at least 0.9, where 1 is the maximum; inactive = score below 0.9.

What was measured:
[1] = ATG_GLI_CIS: Attagene CIS-FACTORIAL HepG2 Assay for human Zinc Finger Protein GLI1 (AID 2282945); conditions: HepG2, Attagene cis-factorial reporter mRNA, GLI element; actives raise or lower the signal
Procedure, shortened: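 Transiently transfected HepG2 cells report endogenous transcription factor activity via cis-element-driven reporter units. After 24 h compound exposure, reporter mRNA was measured by RT-PCR with capillary electrophoresis; bidirectional fitting against DMSO baseline.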

[2] = ATG_ISRE_CIS: Attagene CIS-FACTORIAL HepG2 Assay for human Interferon Regulatory Factor 1 (IRF1) binding to an Interferon-Stimulated Response Element (ISRE) (AID 2282948); conditions: HepG2 ISRE cis-reporter (Attagene), mRNA transcription readout; actives raise or lower the signal
Procedure, shortened: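 Cell-based cis-reporter assay; HepG2; 24 h exposure; reporter mRNA by RT-PCR plus capillary electrophoresis fluorescence; activity in either direction scored relative to DMSO.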

[3] = ATG_M_32_CIS: Attagene CIS-FACTORIAL HepG2 Assay for M32 Transcription Factor (Internal Marker) (AID 2282949); conditions: HepG2 Attagene cis-factorial M32 reporter, mRNA; actives raise or lower the signal;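 also: background control marker of the multiplexed CIS panel rather than a real target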
Procedure, shortened: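 HepG2 cells transiently transfected with multiplexed cis-regulated reporter units, dosed 24 h. Reporter mRNA quantified by RT-PCR, 6-FAM labelling, HpaI digestion and capillary electrophoresis; bidirectional fit vs DMSO.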

[4] = ATG_M_06_CIS: Attagene CIS-FACTORIAL HepG2 Assay for M06 Transcription Factor (Internal Marker) (AID 2282950); conditions: HepG2 Attagene CIS-FACTORIAL M06 internal marker reporter; actives raise or lower the signal
Procedure, shortened: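 Terse: HepG2, transient MRTU transfection (FuGene 6), 24 h dosing; total RNA, oligo(dT) RT, PCR, FAM label, HpaI cut, capillary electrophoresis; bidirectional fit vs DMSO baseline; background-control endpoint.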

[5] = biological target: Hypoxia-inducible factor 1-alpha (Homo sapiens) (UniProt Q16665); assay: ATG_HIF1a_CIS: Attagene CIS-FACTORIAL HepG2 Assay for human Hypoxia Inducible Factor 1 (HIF1A) (AID 2282951); conditions: HepG2 Attagene cis-factorial HIF1a reporter transcription; actives raise or lower the signal
Procedure, shortened: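 Cis-element reporter constructs were transiently transfected into HepG2 cells, which were treated for 24 h; reporter RNA was reverse-transcribed, amplified, labelled and resolved by capillary electrophoresis.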

[6] = biological target: Hepatocyte nuclear factor 6 (Homo sapiens) (UniProt Q9UBC0); assay: ATG_HNF6_CIS: Attagene CIS-FACTORIAL HepG2 Assay for human Hepatocyte Nuclear Factor 6 (HNF6) (AID 2282952); conditions: HepG2 Attagene cis-factorial HNF6 reporter transcription; actives raise or lower the signal
Procedure, shortened: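 Cells are HepG2 carrying transiently transfected cis-promoter reporter units. Treatment lasts 24 h, after which reporter transcripts are reverse-transcribed, amplified, FAM-labelled and sized by capillary electrophoresis. DMSO serves as baseline.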

[7] = biological target: Heat shock factor protein 1 (Homo sapiens) (UniProt Q00613); assay: ATG_HSE_CIS: Attagene CIS-FACTORIAL HepG2 Assay for human Heat Shock Transcription Factor 1 (HSE) (AID 2282953); conditions: HepG2 HSE cis-reporter, Attagene RNA transcription; actives raise or lower the signal
Procedure, shortened: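 Read-out: fluorescence of reporter-specific RT-PCR fragments separated by capillary electrophoresis. HepG2 carrying transfected cis-element reporter units; 24 h dosing; activity fitted in both directions relative to DMSO baseline.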

[8] = ATG_MRE_CIS: Attagene CIS-FACTORIAL HepG2 Assay for human Metal Responsive Element (MRE) (AID 2282954); conditions: HepG2 MRE cis-reporter transcription, Attagene multiplex; actives raise or lower the signal
Procedure, shortened: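 HepG2 cells transiently transfected with cis-element-driven reporter units; mRNA measured 24 h after dosing. Reporter transcripts quantified by RT-PCR, FAM labelling, HpaI digestion and capillary electrophoresis; bidirectional fit versus DMSO.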

[9] = ATG_PBREM_CIS: Attagene CIS-FACTORIAL HepG2 Assay for human Phenobarbital-responsive Enhancer Module (PBREM) (AID 2282955); conditions: HepG2 PBREM cis-reporter, Attagene multiplexed transcription; actives raise or lower the signal
Procedure, shortened: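 Multiplexed cis-reporter readout in human hepatoma HepG2 cells; PBREM-regulated transcript quantified after 24 h exposure by fluorescent RT-PCR fragment analysis. Signal changes up or down fitted relative to DMSO.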

[10] = biological target: Paired box protein Pax-6 (Homo sapiens) (UniProt P26367); assay: ATG_Pax6_CIS: Attagene CIS-FACTORIAL HepG2 Assay for human Paired Box 6 (PAX6) (AID 2282956); conditions: HepG2 CIS-FACTORIAL PAX6 reporter transcription, RNA readout; actives raise or lower the signal
Procedure, shortened: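 Multiplexed cis-reporter HepG2 system; 24 h treatment; reporter mRNA read by RT-PCR/CE fluorescence; bidirectional fit vs DMSO.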

[11] = ATG_PXRE_CIS: Attagene CIS-FACTORIAL HepG2 Assay for human Pregnane X Receptor Element (PXRE) (AID 2282957); conditions: HepG2 Attagene CIS-FACTORIAL PXRE reporter, mRNA; actives raise or lower the signal
Procedure, shortened: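 Multiplexed cis-reporter assay in transiently transfected human HepG2 cells; 24 h chemical exposure. Reporter transcripts quantified by RT-PCR with fluorescent labeling and capillary electrophoresis.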

[12] = ATG_Sox_CIS: Attagene CIS-FACTORIAL HepG2 Assay for human SRY-box transcription factor (SOX) (AID 2282960); conditions: HepG2 Attagene cis-factorial SOX reporter, mRNA; actives raise or lower the signal
Procedure, shortened: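 Fluorescence-labelled cDNA fragments from reporter transcripts, sized by CE, give the signal. Cells: HepG2, transiently transfected with cis-regulated reporter units. Exposure 24 h; DMSO negative control; bidirectional curve fitting.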

[13] = biological target: Transcription factor Sp1 (Homo sapiens) (UniProt P08047); assay: ATG_Sp1_CIS: Attagene CIS-FACTORIAL HepG2 Assay for human Specificity Protein 1 (Sp1) (AID 2282961); conditions: HepG2 Sp1 cis-reporter transcription, actives raise or lower the signal
Procedure, shortened: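 Chemicals are dosed onto HepG2 cells transfected with multiple cis-promoter reporter constructs, and after 24 h reporter RNA is reverse-transcribed, PCR-amplified and resolved by capillary electrophoresis for fluorescence quantitation; activity is scored up or down against DMSO.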

[14] = ATG_SREBP_CIS: Attagene CIS-FACTORIAL HepG2 Assay for human Sterol Regulatory Element Binding (SREBP) (AID 2282962); conditions: HepG2 Attagene cis-factorial SREBP reporter, mRNA; actives raise or lower the signal
Procedure, shortened: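 mRNA induction of transfected cis-promoter reporters in HepG2 cells, 24 h post-dose. Detection: RT-PCR with 6-FAM-labelled products, HpaI digest, capillary electrophoresis. DMSO served as negative control and baseline.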

[15] = biological target: Signal transducer and activator of transcription 3 (Homo sapiens) (UniProt P40763); assay: ATG_STAT3_CIS: Attagene CIS-FACTORIAL HepG2 Assay for human Signal Transducer and Activator of Transcription 3 (STAT3) (AID 2282963); conditions: HepG2, Attagene cis-factorial STAT3 reporter transcription; actives raise or lower the signal
Procedure, shortened: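 HepG2 cells transiently transfected with multiple cis-element-driven reporter units report endogenous transcription factor activity. After 24 h compound exposure, reporter mRNA is measured by RT-PCR, 6-FAM labelling, HpaI digestion and capillary electrophoresis. Fitted bidirectionally versus DMSO.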

[16] = ATG_TA_CIS: Attagene CIS-FACTORIAL HepG2 Assay for human TA Basal Promoter (AID 2282964); conditions: HepG2 Attagene CIS-factorial TA basal promoter reporter; actives raise or lower the signal
Procedure, shortened: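 Transfected HepG2, 24 h compound exposure; RNA → RT-PCR → FAM primer extension → HpaI cut → CE fluorescence. Gain/loss-of-signal fitted against DMSO negative control. Background-control readout.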

[17] = ATG_RORE_CIS: Attagene CIS-FACTORIAL HepG2 Assay for human RAR-related Orphan Receptor Element (RORE) (AID 2282959); conditions: HepG2 Attagene cis-factorial RORE reporter, mRNA; actives raise or lower the signal
Procedure, shortened: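 Transfect HepG2 with MRTUs; treat 24 h; extract RNA; RT with oligo(dT); PCR with reporter-specific primers; 6-FAM primer extension; HpaI digest 2 h at 37 C; capillary electrophoresis. Fit vs DMSO, bidirectional.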

[18] = ATG_PPRE_CIS: Attagene CIS-FACTORIAL HepG2 Assay for human Peroxisome Proliferator-activated Response Element (PPRE) (AID 2282958); conditions: HepG2 PPRE cis-element reporter, Attagene transcription factor profiling; actives raise or lower the signal
Procedure, shortened: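 DMSO served as negative control and baseline for bidirectional curve fitting. Signal came from PPRE-regulated reporter mRNA in HepG2 cells, measured 24 h post-dosing by RT-PCR, 6-FAM primer extension and capillary electrophoresis.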

Measured: AC50

Transcription factor Sp1 (Homo sapiens), sequence (P08047 whole entry, looked up): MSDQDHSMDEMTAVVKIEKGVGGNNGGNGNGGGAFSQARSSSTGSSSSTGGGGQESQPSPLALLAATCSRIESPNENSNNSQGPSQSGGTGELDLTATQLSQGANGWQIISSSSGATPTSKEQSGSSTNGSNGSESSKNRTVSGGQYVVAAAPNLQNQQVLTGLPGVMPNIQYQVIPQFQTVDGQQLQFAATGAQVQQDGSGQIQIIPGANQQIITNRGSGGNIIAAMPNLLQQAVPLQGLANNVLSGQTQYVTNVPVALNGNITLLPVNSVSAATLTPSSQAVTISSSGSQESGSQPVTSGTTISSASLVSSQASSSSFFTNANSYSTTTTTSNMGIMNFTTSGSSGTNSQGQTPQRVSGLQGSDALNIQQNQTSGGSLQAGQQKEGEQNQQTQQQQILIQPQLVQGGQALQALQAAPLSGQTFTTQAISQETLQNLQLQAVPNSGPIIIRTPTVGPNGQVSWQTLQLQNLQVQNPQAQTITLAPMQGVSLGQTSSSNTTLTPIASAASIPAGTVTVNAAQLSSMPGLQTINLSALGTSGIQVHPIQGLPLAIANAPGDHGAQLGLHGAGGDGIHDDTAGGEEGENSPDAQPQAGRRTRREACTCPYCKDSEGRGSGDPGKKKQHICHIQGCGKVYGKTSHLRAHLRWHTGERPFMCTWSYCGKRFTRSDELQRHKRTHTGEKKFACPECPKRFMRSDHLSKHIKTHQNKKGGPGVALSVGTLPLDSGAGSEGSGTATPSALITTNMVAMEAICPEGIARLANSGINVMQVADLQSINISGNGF
Hepatocyte nuclear factor 6 (Homo sapiens), sequence (Q9UBC0 whole entry, looked up): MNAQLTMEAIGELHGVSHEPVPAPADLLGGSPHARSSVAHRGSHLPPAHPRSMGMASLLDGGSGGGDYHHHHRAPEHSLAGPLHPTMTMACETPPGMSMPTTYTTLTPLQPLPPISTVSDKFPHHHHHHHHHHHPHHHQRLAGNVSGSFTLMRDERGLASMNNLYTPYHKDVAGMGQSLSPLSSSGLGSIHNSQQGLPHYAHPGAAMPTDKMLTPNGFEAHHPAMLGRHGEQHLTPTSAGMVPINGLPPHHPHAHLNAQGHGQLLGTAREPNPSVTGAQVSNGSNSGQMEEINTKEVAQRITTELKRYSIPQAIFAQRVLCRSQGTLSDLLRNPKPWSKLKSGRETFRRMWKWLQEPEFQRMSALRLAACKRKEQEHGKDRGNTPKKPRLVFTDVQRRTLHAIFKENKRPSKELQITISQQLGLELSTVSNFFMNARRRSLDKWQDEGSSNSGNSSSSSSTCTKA
Signal transducer and activator of transcription 3 (Homo sapiens), sequence (P40763 whole entry, looked up): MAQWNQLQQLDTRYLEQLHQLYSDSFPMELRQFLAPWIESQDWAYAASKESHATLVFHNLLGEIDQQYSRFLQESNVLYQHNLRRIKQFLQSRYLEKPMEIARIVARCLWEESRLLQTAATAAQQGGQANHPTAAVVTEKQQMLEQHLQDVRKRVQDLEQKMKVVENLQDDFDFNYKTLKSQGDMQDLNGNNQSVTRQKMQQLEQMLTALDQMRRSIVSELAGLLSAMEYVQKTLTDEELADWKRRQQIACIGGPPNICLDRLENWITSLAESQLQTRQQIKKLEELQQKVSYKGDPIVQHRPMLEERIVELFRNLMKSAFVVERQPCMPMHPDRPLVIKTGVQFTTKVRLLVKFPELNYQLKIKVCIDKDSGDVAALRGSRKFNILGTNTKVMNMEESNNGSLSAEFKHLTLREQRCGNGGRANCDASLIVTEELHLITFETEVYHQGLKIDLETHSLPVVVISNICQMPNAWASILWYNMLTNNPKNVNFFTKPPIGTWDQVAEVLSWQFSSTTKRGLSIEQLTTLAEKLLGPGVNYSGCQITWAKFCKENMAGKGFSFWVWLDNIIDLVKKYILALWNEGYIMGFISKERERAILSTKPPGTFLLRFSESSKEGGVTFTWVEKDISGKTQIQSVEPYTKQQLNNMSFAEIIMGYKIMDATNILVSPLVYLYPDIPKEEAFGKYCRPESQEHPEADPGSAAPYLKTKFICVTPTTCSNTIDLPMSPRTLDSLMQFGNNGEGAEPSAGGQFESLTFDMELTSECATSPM
Heat shock factor protein 1 (Homo sapiens), sequence (Q00613 whole entry, looked up, the tested form may be a part): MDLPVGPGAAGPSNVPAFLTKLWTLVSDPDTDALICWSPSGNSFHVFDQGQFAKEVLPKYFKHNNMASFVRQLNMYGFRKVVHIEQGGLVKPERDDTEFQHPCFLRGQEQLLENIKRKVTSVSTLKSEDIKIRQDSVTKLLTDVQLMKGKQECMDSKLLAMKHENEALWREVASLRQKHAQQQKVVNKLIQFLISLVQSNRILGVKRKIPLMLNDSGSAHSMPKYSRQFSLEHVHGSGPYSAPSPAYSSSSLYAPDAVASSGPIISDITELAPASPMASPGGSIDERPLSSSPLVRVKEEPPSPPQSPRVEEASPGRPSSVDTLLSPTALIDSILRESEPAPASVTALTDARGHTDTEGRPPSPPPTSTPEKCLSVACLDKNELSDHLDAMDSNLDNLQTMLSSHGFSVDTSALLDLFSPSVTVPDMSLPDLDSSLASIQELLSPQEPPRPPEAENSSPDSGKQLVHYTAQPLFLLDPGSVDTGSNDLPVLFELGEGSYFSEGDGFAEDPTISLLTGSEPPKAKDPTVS
Hypoxia-inducible factor 1-alpha (Homo sapiens), sequence (Q16665 whole entry, looked up): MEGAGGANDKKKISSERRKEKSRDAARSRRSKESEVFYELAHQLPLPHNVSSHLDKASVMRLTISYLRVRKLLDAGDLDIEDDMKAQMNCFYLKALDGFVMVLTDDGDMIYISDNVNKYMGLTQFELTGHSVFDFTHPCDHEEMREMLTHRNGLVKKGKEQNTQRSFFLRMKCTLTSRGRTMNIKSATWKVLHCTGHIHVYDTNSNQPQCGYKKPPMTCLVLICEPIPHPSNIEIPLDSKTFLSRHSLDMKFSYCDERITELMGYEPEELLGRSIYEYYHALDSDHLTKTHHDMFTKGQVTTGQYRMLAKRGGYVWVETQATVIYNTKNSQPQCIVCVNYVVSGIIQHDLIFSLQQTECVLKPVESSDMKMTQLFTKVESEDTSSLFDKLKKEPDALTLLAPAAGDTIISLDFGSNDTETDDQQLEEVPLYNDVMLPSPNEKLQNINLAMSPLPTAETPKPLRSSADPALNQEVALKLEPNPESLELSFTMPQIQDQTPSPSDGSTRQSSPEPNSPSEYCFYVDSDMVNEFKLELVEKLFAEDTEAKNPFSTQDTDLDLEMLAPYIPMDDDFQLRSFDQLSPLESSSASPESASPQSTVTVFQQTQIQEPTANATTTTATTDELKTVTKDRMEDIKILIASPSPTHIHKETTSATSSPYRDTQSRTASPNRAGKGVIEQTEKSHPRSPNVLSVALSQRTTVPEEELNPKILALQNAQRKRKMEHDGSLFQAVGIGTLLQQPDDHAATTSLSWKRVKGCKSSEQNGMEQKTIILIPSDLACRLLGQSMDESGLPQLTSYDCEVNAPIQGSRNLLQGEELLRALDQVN
Paired box protein Pax-6 (Homo sapiens), sequence (P26367 whole entry, looked up): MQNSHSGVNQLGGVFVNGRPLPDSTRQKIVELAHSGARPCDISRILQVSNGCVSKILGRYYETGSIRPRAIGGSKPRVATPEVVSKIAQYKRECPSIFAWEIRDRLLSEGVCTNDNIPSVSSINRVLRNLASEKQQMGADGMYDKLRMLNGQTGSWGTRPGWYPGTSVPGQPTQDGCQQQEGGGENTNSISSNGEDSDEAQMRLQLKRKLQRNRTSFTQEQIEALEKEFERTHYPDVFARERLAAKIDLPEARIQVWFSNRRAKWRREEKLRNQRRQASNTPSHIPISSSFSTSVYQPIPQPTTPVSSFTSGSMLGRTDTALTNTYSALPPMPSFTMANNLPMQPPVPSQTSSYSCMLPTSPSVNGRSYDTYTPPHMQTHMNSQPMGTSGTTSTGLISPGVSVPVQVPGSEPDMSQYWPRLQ

CC1OC(=O)C(C)OC1=O (configuration not stated)
active: [5] 26.6 µM
not listed: [17] | [18]
inactive: all other assays above

CCCCc1ccc(Cl)cc1
not listed: [9] | [12] | [18]
inactive: all other assays above

C=Cc1ccc(OC(C)=O)cc1
not listed: [6] | [8] | [11] | [18]
inactive: all other assays above

O=C1CCCCCCCCCCC1
active: [9] 22.2 µM | [11] 8.96 µM
not listed: [7] | [8]
inactive: all other assays above

CC(=O)OCCc1ccccc1
not listed: [8] | [11]
inactive: all other assays above

CCCCOC(=O)CCC(C)=O
inactive: all assays above

CC(=O)/C=C/C1C(C)=CCCC1(C)C (configuration not stated)
active: [11] 5.09 µM
not listed: [2] | [6] | [9] | [16] | [18]
inactive: all other assays above

CC(C)(C)N
not listed: [10]
inactive: all other assays above

CC1=CCC(C(C)C)C=C1 (configuration not stated)
active: [8] 62.6 µM | [11] 3.56 µM
not listed: [12] | [17] | [18]
inactive: all other assays above

C1CNCCN1
not listed: [7] | [16] | [18]
inactive: all other assays above

C[Si](C)(C)N[Si](C)(C)C
not listed: [18]
inactive: all other assays above

C=C(C)C1CC=C(C)CC1 (configuration not stated)
not listed: [16] | [17] | [18]
inactive: all other assays above

Clc1cccnc1
active: [11] 27 µM
not listed: [2] | [9]
inactive: all other assays above

C=Cc1cccc(C)c1
active: [11] 13.3 µM
not listed: [8]
inactive: all other assays above

CN1CCN(C)CC1
not listed: [9] | [10] | [11] | [15]
inactive: all other assays above

CC(C)(c1ccccc1)c1ccc(Nc2ccc(C(C)(C)c3ccccc3)cc2)cc1
active: [11] 2.03 µM
not listed: [15] | [16] | [18]
inactive: all other assays above

C=C(C)[C@@H]1CC=C(C)CC1
not listed: [17] | [18]
inactive: all other assays above

CCOC(=O)CC(=O)c1ccccc1
active: [11] 10.4 µM
not listed: [12] | [16]
inactive: all other assays above

CCCc1ccc(O)c(OC)c1
not listed: [2] | [9] | [18]
inactive: all other assays above

Oc1ccc(/C=C/c2cc(O)cc(O)c2)cc1
active: [2] 100 µM | [9] 100 µM | [18] 100 µM | [14] 26.9 µM | [16] 137 µM
not listed: [5] | [11]
inactive: all other assays above
